# MITF TRPM1 HTS – MITF TRPM1 promoter activation in melanoma cells; AID 588334; hit rate 0.75% among 300,000; SK-MEL-5 TRPM1-promoter luciferase, 24 h; % of positive control, neutral wells = 0; activation, % at 12.5 µM;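 active = mean activation of at least 80% with every replicate also reaching 80%; inconclusive = mean reaches 80% but some replicate falls short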;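 also: 0% = neutral control wells and 100% = parthenolide positive control wells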
# esBAF inh – inhibitors of esBAF chromatin remodeling in mouse ES cells; reporter increase, % at 12.5 µM; hit rate 2% among 350,000; Bmi1-luciferase knock-in reporter, 24 h; 100% = twice the neutral-well signal; in the data active = activation above about 40%; inconclusive = no clear call, values can overlap the other calls;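 also: 0% = median of the plate's neutral control wells and 100% = double that signal; a rise in the Bmi1 reporter signal indicates esBAF inhibition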
# PvdQ inh – P. aeruginosa PvdQ acylase inhibition; purified PvdQ acylase, fluorescence plate reader; inhibition, % at 10 µM; hit rate 0.063% among 340,000; AID 488965; in the data active = inhibition above about 30%, passing the limit was not always enough; inconclusive = no clear call, values can overlap the other calls;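 also: 0% = vehicle neutral wells and 100% = reference inhibitor wells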
# Vif inh – blocks HIV Vif function. HEK293T cells, Vif self-association by quenched fluorescence, imaging, 24 h. inhibition, % at 7.49 µM. hit rate 0.35% among 340,000; in the data active = inhibition above about 50%, passing the limit was not always enough; inconclusive = no clear call, values can overlap the other calls; inactive = below about 31%
# N-glyco inh – N-linked glycosylation inhibition; hit rate 0.23% among 360,000; D54 ERlucT glycosylation luciferase reporter, 24 h; percent of 100 nM tunicamycin response; reporter increase, % at 12.5 µM;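 active = mean luciferase reporter signal, scaled so untreated is 0 and the glycosylation-blocking control 100, at or above a set limit in every replicate; inconclusive = mean reaches the limit but not every replicate does; inactive = mean below the limit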;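 also: luciferase carries N-glycosylation sites so blocking glycosylation raises the light; 0% = median of neutral control wells and 100% = median of 100 nM tunicamycin wells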
# Wnt act – activators of Wnt/beta-catenin signaling | hit rate 1.2% among 300,000 | Wnt/beta-catenin reporter cell assay, activator, plate reader | activation, % at 9.35 µM; in the data active = activation above about 30%, passing the limit was not always enough; inconclusive = no clear call, values can overlap the other calls;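 also: 0% = neutral control wells and 100% = positive control wells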
# * = called active by the depositor; ? = inconclusive; nt = no result shown; ! = a repeat was not active. Sampled rows, rich in hits. Any-hit rate of the full collection: about 2.9%.
SMILES,MITF TRPM1 HTS,esBAF inh,PvdQ inh,Vif inh,N-glyco inh,Wnt act
Cc1ccc(S(=O)(=O)Nc2ccc3c(c2)CC(=O)N([C@@H](C)CO)C[C@@H](C)[C@@H](CN(C)C)O3)cc1,nt,-1.1,nt,nt,nt,nt
Cc1ccnc(NC(=O)c2ccc(Cl)s2)c1,87.1*,60.7*,-17.8,-4.8,-3.6,nt
O=[N+]([O-])c1ccc(N2CCN(Cc3ccccc3)CC2)c2c1no[n+]2[O-],nt,-80.9,nt,113.5*,-9.0,-4.4
O=C1c2ccccc2NC(c2cccc([N+](=O)[O-])c2)N1CCc1ccccc1 (stereo not drawn),6.3,45.8*,-3.9,4.2,-1.1,6.1
C[C@@H]1CN([C@@H](C)CO)C(=O)c2cccc(NC(=O)c3ccncc3)c2O[C@@H]1CN(C)S(C)(=O)=O,nt,3.8,nt,nt,nt,nt
Cc1c(CCCl)c(Cl)n2c(nc3ccccc32)c1C#N,-96.3,nt,-14.4,60.8*,-19.2,-4.3
Nc1nc(-c2ccc(Cl)cc2)nnc1-c1ccc(Br)cc1,76.7,52.0*,-4.4,-1.6,0.3,50.9*
CC(=O)c1ccc(N/C=C/C(=O)c2ccc(Br)cc2)cc1,nt,46.0*,-15.1,-1.5,-7.6,0.6
CCS(=O)(=O)Nc1ccc2c(c1)C(=O)N(C)[C@@H]1CC[C@@H](CC(=O)Nc3ccccc3)O[C@H]1CO2,nt,-0.5,nt,nt,nt,nt
CO[C@@H]1CN(C)C(=O)c2ccc(NC(C)=O)cc2OC[C@@H](C)N(C(=O)CN2CCOCC2)C[C@H]1C,nt,0.6,nt,nt,nt,nt
COc1ccc2[nH]c3c(c2c1)CCn1c-3nc2ccccc2c1=O,28.2,-13.7,-14.3,-16.6,-11.9,40.8*
C[C@@H]1CN([C@@H](C)CO)S(=O)(=O)c2ccc(C#CC3CC3)cc2O[C@@H]1CN(C)S(C)(=O)=O,nt,4.6,nt,nt,nt,nt
O=C(Cc1cccc(F)c1)Nc1ccc2c(c1)CCC2,39.8,34.4,1.1,5.6,-3.4,-1.6
Cc1ccc(C)n1-c1ccc(C(=O)Nc2ccccc2)cc1,43.8,nt,2.2,-1.0,8.6,102.2*
O=C(Nc1ccc2c(c1)OCCO2)c1c(Cl)cccc1Cl,nt,10.3,nt,7.8,-0.1,-0.4
COc1cccc(C2(O)CC(C(F)(F)F)=NN2C(=O)c2ccccn2)c1 (stereo not drawn),36.4,nt,-11.0,-0.5,0.0,45.4*
CO[C@@H]1CN(C)C(=O)c2cc(NC(=O)C3CCCC3)ccc2OC[C@H](C)NC[C@@H]1C,nt,-2.6,nt,nt,nt,nt
O=C(COC(=O)c1cc(S(=O)(=O)N2CCOCC2)ccc1Cl)c1ccc[nH]1,nt,15.5,nt,7.8,1.6,-1.3
COc1cccc(NC(=O)N2C[C@H](O)COC[C@H]3O[C@H](CC(=O)NCc4ccccc4F)CC[C@@H]32)c1,nt,-4.5,nt,nt,nt,nt
CNc1sc(C(=O)c2cccs2)c(N)c1-c1nc2ccccc2s1,98.1*,nt,-6.5,-2.5,-8.4,nt
O=C(c1ccc2c(c1)OCO2)N1CC[C@@H]2[C@@H](CO)Nc3ccc(-c4ccccc4)cc3[C@@H]21,nt,-7.2,nt,nt,nt,nt
COc1ccc(S(=O)(=O)N2CCCc3nc(-c4ccccc4)ccc32)cc1,nt,nt,nt,nt,nt,2.4
N/C(=N\OC(=O)c1ccco1)c1cccc([N+](=O)[O-])c1,52.8,nt,-8.3,1.3,-0.8,9.9
c1ccc(-c2onc3cc4c(cc23)OCCO4)cc1,106.4*,68.4*,22.3,-6.7,-4.3,nt
CC1CCC(NC(=O)N(CCCl)N=O)CC1 (stereo not drawn),?,?,3.2,58.9*,?,28.8
SMILES,MITF TRPM1 HTS,esBAF inh,PvdQ inh,Vif inh,N-glyco inh,Wnt act
Cc1ccc(C2/C(=C(/O)c3cnn(-c4ccccc4)c3C)C(=O)C(=O)N2CCN2CCOCC2)o1 (stereo not drawn),19.9,49.7*,-12.6,4.9,-2.5,nt
CO[C@@H]1CN(C)C(=O)c2cc(NC(=O)C3CC3)ccc2OC[C@@H](C)N(C(=O)c2ccccn2)C[C@H]1C,nt,1.8,nt,nt,nt,nt
CC(C)NC(=O)N(C)C[C@@H]1Oc2ccc(NC(=O)Cn3cnnn3)cc2C(=O)N([C@@H](C)CO)C[C@@H]1C,nt,2.1,nt,nt,nt,nt
COc1cc(-c2ccc3c(=O)c4ccccc4sc3c2)cc(OC)c1OC,64.7,47.2*,4.6,-0.6,3.7,2.8
CCOC(=O)Cc1csc(NC(=O)c2ccc(S(=O)(=O)N(CCOC)CCOC)cc2)n1,4.7,nt,4.3,-3.4,1.3,37.2*
O=C(Nc1ccc(F)c(F)c1)c1cccnc1,22.5,4.0,-7.4,19.8,1.1,nt
O=C(NC(=S)Nc1ccc(Cl)cn1)c1cccs1,15.5,72.0*,-12.6,-6.7,-5.0,16.6
CCCOc1ccc(C(=O)Nc2ccccc2[N+](=O)[O-])cc1,58.1,63.8*,2.2,nt,3.1,nt
CCn1nc(C)c(/C=N/NC(=O)Cn2nnc(N)n2)c1C,nt,nt,-4.0,59.1*,1.1,1.4
O=C1CCN(Cc2ccccc2)CCN1CCOc1ccccc1,85.0*,9.8,-18.2,-1.7,-7.4,12.7
O=C(N=Nc1c(O)[nH]c2ccccc12)c1cccs1,15.6,nt,-7.6,5.0,-7.0,34.9*
c1ccc(-c2ccc3c(n2)CCCN3Cc2ccccn2)cc1,nt,nt,nt,nt,nt,35.5*
CCCCc1nc2cc(C(=O)N3CCCC3)ccc2o1,10.9,34.5,-2.0,-2.0,-2.5,10.0
CN1C(=O)c2cc(NC(=O)NC3CCCC3)ccc2OC[C@H]2O[C@@H](CC(=O)NC3CCC3)CC[C@H]21,nt,4.8,nt,nt,nt,nt
CSCc1ccc(C(=O)NCCSc2ccc(Br)cc2)cc1,108.0*,47.8*,-5.7,-4.0,-0.5,?
COc1cccc(C(=O)/C=C/Nc2cc(C)ccc2O)c1,63.6,62.8*,-1.5,-9.1,1.2,nt
Cc1cccc(NCc2nc3ccccc3n2Cc2ccccc2)c1,nt,19.9,-20.0,2.0,-3.2,21.5
CCOC(=O)C(C)N1C(=O)S/C(=C/c2cc(C)n(-c3ccncc3)c2C)C1=O (stereo not drawn),0.1,9.6,-3.1,7.2,-2.6,1.2
CC(CCC(=O)O)C1CCC2C3CCC4C[C@H](O)CCC4(C)C3CC(=O)C12C (stereo partly drawn),3.7,-0.7,-16.4,52.6*,0.2,-0.3
S=C(Nc1ccc(Cl)cc1)c1nc2ccccc2[nH]1,17.6,nt,8.4,1.2,4.5,nt
Cc1ccc(S(=O)(=O)N(C)C[C@@H]2Oc3c(NS(C)(=O)=O)cccc3C(=O)N([C@H](C)CO)C[C@H]2C)cc1,nt,4.4,nt,nt,nt,nt
CN1/C(=C/c2cccc[n+]2C)Sc2ccccc21,-13.5,-20.3,-2.9,118.1*,15.2,1.7
O=C(Cc1ccc(O)cc1)NC1CCCCCC1,90.2*,35.9,-6.1,-9.2,-3.9,16.1
Cc1ccc(C(=O)Nc2ccc3c(c2)OCO3)cc1S(=O)(=O)N1CCOCC1,30.1,nt,-9.8,17.8,-0.9,9.2
OC(c1cccc(F)c1)c1ncc(-c2ccc3ccccc3c2)[nH]1 (stereo not drawn),nt,73.6*,nt,-13.9,1.4,1.0
SMILES,MITF TRPM1 HTS,esBAF inh,PvdQ inh,Vif inh,N-glyco inh,Wnt act
C[C@@H](C(=O)N(C)C[C@H]1OCc2ccccc2-c2ccccc2C(=O)N([C@@H](C)CO)C[C@@H]1C)c1ccccc1,nt,3.0,nt,nt,nt,nt
CN(C)CC(=O)N[C@@H]1C=C[C@H](CC(=O)NCCN2CCCCC2)O[C@@H]1CO,nt,-3.9,nt,nt,nt,nt
O=C(Nc1ccccc1)c1cc(C2CCCCN2S(=O)(=O)c2ccccc2)on1 (stereo not drawn),nt,52.0*,nt,-9.9,-0.6,17.9
N/C(=N\OC(=O)c1ccco1)c1cccc(Br)c1,55.5,8.1,28.1,-0.3,-6.3,50.3*
COc1ccc2c(C)nc(Nc3nc(C)c(C)c(=O)[nH]3)nc2c1,nt,175.8*,-12.0,-1.3,-13.8,nt
Cc1ccc(S(=O)(=O)N2CCN(C(=O)c3c(-c4ccccc4)noc3C)CC2)cc1,-9.7,4.7,10.7,51.9*,-2.8,-0.5

# Assay outcomes deposited in PubChem BioAssay by Broad Institute.
